Test results from PubChem BioAssay AID651599 (National Center for Advancing Translational Sciences (NCATS), 2012).
Inconclusive results are not listed. Active and inactive are the calls of the source. The call rests on the fitted dose curve; in most records, active means well fitted inhibition curve with a large enough effect; inconclusive means small, poorly fitted or top-dose-only effect; inactive means no such curve, though single readings can be large or run the other way.

biological target: Tumor susceptibility gene 101 protein (Homo sapiens) (UniProt Q99816); assay: qHTS Assay for Iinhibitors of HIV-1 Budding by Blocking the Interaction of PTAP/TSG101: Hit Validation in TR assay; conditions: Tsg101 binding domain + Texas Red-labeled PTAP peptide, fluorescence polarization, 20 min; series mostly up to 57.5 µM
Sequence (Q99816 whole entry, looked up, the tested form may be a part): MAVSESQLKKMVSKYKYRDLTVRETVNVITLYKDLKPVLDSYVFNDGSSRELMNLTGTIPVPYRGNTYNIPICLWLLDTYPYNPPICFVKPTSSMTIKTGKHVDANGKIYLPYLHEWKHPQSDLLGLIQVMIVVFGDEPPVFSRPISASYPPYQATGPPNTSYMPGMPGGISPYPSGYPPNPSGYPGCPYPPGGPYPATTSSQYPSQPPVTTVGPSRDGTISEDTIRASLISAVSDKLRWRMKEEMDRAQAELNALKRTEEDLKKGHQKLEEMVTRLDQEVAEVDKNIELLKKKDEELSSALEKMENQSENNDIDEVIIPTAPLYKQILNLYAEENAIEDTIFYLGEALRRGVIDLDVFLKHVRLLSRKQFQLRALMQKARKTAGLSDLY
Outline: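 Texas Red-PTAP peptide (50 nM) binding to Tsg101 binding domain (10 uM), both final, in pH 7.5 HEPES buffer, read as polarization after 20 min at room temperature; compounds pinned before peptide addition.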

Potency, inactive:
CC1(C)Cc2c(C#N)c(SCCC#N)nc(N3CCOCC3)c2CS1
O=c1nc2c(O)cccn2c2c1c(=O)[nH]c1ccccc12
O=C1c2ccccc2S(=O)(=O)c2cc(N3CCN(C(=O)c4ccccc4)CC3)ccc21
CCCCNc1c2c3c(cccc3n(C)c1=O)C(=O)c1ccccc1-2
Cc1c(C(=O)Nc2cccc(C(F)(F)F)c2)sc2nc3n(c(=O)c12)CCCC3
C=CCOc1ccc(C2OC34CCCCC3C(C#N)(C#N)C2(C#N)C(=N)O4)cc1 (centres undefined)
CN1CCc2c(sc(NC(=O)CSc3ccc(F)cc3)c2-c2nc3ccccc3s2)C1
COc1ccc(CCn2c(=N)c(S(=O)(=O)c3ccc(Cl)cc3)cc3c(=O)n4ccccc4nc32)cc1
COc1ccc(NC(=O)c2cccc(-c3ccc(O)cc3)c2)cn1
COc1ccc(CNC(=O)C(C#N)c2nc3ccccc3nc2N2CCCC2)cc1 (centres undefined)
CC(=O)OCCn1c2nc(=O)[nH]c(=O)c-2nc2cc(C)c(C)cc21
CCCCCCn1c(=O)[nH]c2nc3cc(N)ccc3nc2c1=O
COc1ncnc2c1N=C1CC(C)(C)CC(N)=C1S2
O=C(O)c1ccccc1-c1ccc(/C=C/c2cc(C(F)(F)F)[nH]c(=O)n2)o1
O=C(NC1CCCCC1)c1cccc2c1C(=O)c1ccc(N3CCC(Cc4ccccc4)CC3)cc1S2(=O)=O
NC(=O)CSc1nc2c(sc3ccccc32)c(=O)n1CCCC(=O)NCC1CCCO1 (centres undefined)
Cc1cc2nc3c(=O)[nH]c(=O)[nH]c3nc2c([N+](=O)[O-])c1N
C1=C(c2ccc(-c3ccccc3)cc2)Nc2ncnn2C1c1ccco1 (centres undefined)
Cn1cc(/C=C2\SC(=S)N(NC(=O)c3ccccc3)C2=O)c2ccccc21
CCC(=O)Oc1ccc2c(c1)O/C(=C\c1ccco1)C2=O
CCCN1CCN(S(=O)(=O)c2cn(C)nc2C)CC1
Cn1c(=O)cc2c3c(c(N4CCCCC4)ccc31)C(=O)c1ccccc1-2
COc1cc(OC)c(-c2c3cc(O)c(=O)cc-3oc3cc(O)c(O)cc23)cc1OC
C[C@H](O)C(=O)C1=Nc2c(nc(N)[nH]c2=O)NC1
Cn1c2ccc(F)cc2c2nc3ccccc3nc21
Nc1nnnn1/N=C/c1cc(Cl)cc(Cl)c1O
Cc1cc(=O)oc(C)c1C(=O)Nc1ccc2ncccc2c1
CCOC(=O)c1cnc2ccc(OC)cc2c1Nc1ccc(N2CCN(C)CC2)cc1
C=CCn1c(=O)/c(=C/c2ccc(C)o2)s/c1=C(/C#N)C(=O)c1ccccc1
CN1/C(=C\C=C2/C(=O)Oc3ccccc3C2=O)C(C)(C)c2ccccc21
Nc1ccc2c3c(cccc13)C(=O)N(c1ccccc1)C2=O
COc1ccccc1NC(=O)C(C)OC(=O)C1CC(=O)N(c2ccc3c(c2)OCCO3)C1 (centres undefined)
COC(=O)C[C@H]1c2cc(F)ccc2S(=O)(=O)N1c1ccccc1
CC(=O)Nc1ccc(N2C(=O)c3cccc4c(O)ccc(c34)C2=O)cc1
O=C1Nc2ccc(F)cc2C12Nc1ccccc1-c1nnc(SCc3ccccc3)nc1O2 (centres undefined)
CCOC(=O)c1c(C)oc2c1c(CN1CCN(C(=O)OCC)CC1)c(O)c1ccccc12
O=C1/C(=N\S(=O)(=O)c2cccs2)C([n+]2cccc(Cc3ccccc3)c2)=C([O-])c2ccccc21
O=S(=O)(Nc1nc2n(n1)C(c1ccccc1)C=C(c1ccc(Cl)cc1)N2)c1ccccc1 (centres undefined)
Cc1cc2nc3c(=O)n(C4CCCCC4)c(=O)[nH]c3nc2cc1N
